According to PubChem BioAssay AID624481 (The Scripps Research Institute Molecular Screening Center, 2012):
Values without a mark were called inactive. Calls of active or inactive are those of the source. No stated cut-off is given here; in the data, active means inhibition above about 50%; inactive means the rest.

These compounds were tested against Prolyl endopeptidase-like (Mus musculus) (UniProt Q8C167) (assay: purified PREPL inhibitors, PREPL inhibitor project, biochemical, gel-based competitive ABPP, fluorescence, HTS hits (AID 624481)). Conditions: at 20 µM, active compounds read high.
Sequence of Prolyl endopeptidase-like (Mus musculus) (Q8C167 whole entry, looked up): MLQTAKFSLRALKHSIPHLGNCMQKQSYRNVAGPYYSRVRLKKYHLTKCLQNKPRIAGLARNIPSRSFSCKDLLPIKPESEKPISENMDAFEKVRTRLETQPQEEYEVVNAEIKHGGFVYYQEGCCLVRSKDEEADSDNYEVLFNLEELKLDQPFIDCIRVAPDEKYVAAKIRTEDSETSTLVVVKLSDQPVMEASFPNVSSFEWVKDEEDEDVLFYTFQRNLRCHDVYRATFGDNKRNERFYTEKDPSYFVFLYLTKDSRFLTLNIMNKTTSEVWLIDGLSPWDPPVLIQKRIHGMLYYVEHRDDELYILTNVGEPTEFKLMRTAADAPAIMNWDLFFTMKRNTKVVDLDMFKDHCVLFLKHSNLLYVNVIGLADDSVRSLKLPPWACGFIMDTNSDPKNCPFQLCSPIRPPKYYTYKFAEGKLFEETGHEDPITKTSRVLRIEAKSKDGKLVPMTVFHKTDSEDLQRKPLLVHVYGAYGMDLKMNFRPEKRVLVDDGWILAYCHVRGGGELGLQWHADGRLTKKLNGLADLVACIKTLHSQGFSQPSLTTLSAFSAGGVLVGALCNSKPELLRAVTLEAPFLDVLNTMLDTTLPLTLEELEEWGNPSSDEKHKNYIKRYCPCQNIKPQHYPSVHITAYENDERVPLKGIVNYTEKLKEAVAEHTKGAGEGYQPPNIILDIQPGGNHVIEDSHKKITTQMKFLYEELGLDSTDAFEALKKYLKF

Structure (SMILES) | inhibition
O=C(C1=C[C@@H](c2ccc(Br)cc2)C[C@@H](OCc2ccc(CO)cc2)O1)N1CCN(Cc2ccc3c(c2)OCO3)CC1 | -105%
C#CCOCCOCCOCCNc1nc(N2CCN(C(=O)CCCCCCCCCCNC(=O)[C@H]([C@@H](C)CC)n3cc(CCCCCN)nn3)CC2)nc(N2CCN(C(=O)CCCCCCCCCCNC(=O)[C@H](CO)n3cc(CCCCCN)nn3)CC2)n1 | -61%
C#CCOCCOCCOCCNc1nc(N2CCN(C(=O)CCCCCCCCCCNC(=O)Cn3cc(CCCCCN)nn3)CC2)nc(N2CCN(C(=O)CCCCCCCCCCNC(=O)Cn3cc(CCCCCN)nn3)CC2)n1 | -99%
CC[C@@H](C)[C@@H]1CN([C@@H](CN2CCC[C@H]2CN2C(N)=NC[C@H]2C(C)C)C(C)C)C(=N)N1CCCC1CCCC1 | -53%
O=C1NC(Cc2c[nH]c3ccccc23)C(=O)N1Cc1ccc(CN2C(=O)NC(Cc3c[nH]c4ccccc34)C2=O)cc1 (configuration not stated) | 28%
CCCCCNc1nc(N2CCCC2)c2c(c1C#N)CCN(C)C2 | -89%
CCC(CO)[n+]1c(C)cc(/C=C2\Sc3ccccc3N2Cc2ccccc2)cc1C (configuration not stated) | -20%
CC(C)(C)Nc1nc(-c2ccccn2)nc2ccccc12 | -31%
CCC(=O)N1CCN(c2ccc(NC(=O)COc3cccc(C)c3C)cc2)CC1 | -49%
CN1CCN(c2ccc(NC(=O)COc3ccc(Cl)cc3Cl)cc2)CC1 | -13%
COc1cc2nc(Nc3ccc(C)c(C)c3)nc(N)c2cc1OC | 0%
C=CC[n+]1c(/C=C2\C=Cc3cc(C)ccc3N2CC)ccc2ccccc21 | -26%
C#CCOCCOCCOCCNc1nc(N2CCN(C(=O)CCCCCCCCCCNC(=O)Cn3cc(CCCCCN)nn3)CC2)nc(N2CCN(C(=O)CCCCCCCCCCNC(=O)[C@H](CO)n3cc(CCCSC)nn3)CC2)n1 | 31%
COc1ccc(N2CCN(c3cc(C)nc4ccc(OC)cc34)CC2)cc1 | -69%
COc1ccc(-[n+]2c(C)cc(/C=C3\Sc4ccccc4N3C)cc2C)cc1 | -11%
COc1ccc(C2CC(c3cccc(C)c3)n3nc(N)nc3N2)cc1 (configuration not stated) | -50%
c1ccc(CCNc2nc(-c3ccccn3)nc3ccccc23)cc1 | -127%
CCCCN1C(=N)N([C@@H](CN2CCC[C@H]2CN2C(N)=NC[C@@H]2Cc2ccccc2)C(C)C)C[C@H]1Cc1ccccc1 | -44%
O=C(C1=C[C@@H](c2ccc(C(F)(F)F)cc2)C[C@@H](OCCCCO)O1)N1CCN(Cc2ccc3c(c2)OCO3)CC1 | -20%

Structure (SMILES) | inhibition
COc1ccc(C)cc1Nc1n[n+](-c2ccccc2)c(-c2ccc(OC)c(OC)c2OC)s1 | -41%
Cc1ccccc1C(=O)N1CCN(c2ccc(NC(=O)CSc3ccc(Cl)cc3)cc2)CC1 | -27%
COc1ccc(C(=O)c2coc3ccc(O)c(CN4CCCCC4)c23)cc1 | -53%
C[N+](C)(CCCCCC[N+](C)(C)CCCN1C(=O)c2cccc3cccc(c23)C1=O)CCCN1C(=O)c2cccc3cccc(c23)C1=O | -29%
CN1CCN(C(=O)C2=C[C@@H](c3ccc(C(F)(F)F)cc3)C[C@@H](OCc3ccc(CO)cc3)O2)CC1 | -83%
C#CCOCCOCCOCCNc1nc(N2CCN(C(=O)C(Cc3cc4ccccc4[nH]3)n3cc(C(N)C(C)CC)nn3)CC2)nc(N2CCN(C(=O)C(Cc3cc4ccccc4[nH]3)n3cc(C(N)C(C)CC)nn3)CC2)n1 (configuration not stated) | -161%
O=C(C1=C[C@@H](c2ccc(C(F)(F)F)cc2)C[C@@H](OCCCCO)O1)N1CCN(Cc2ccccc2)CC1 | -70%
CN(C)c1ccc(C=NNC(=S)NCc2ccccc2)cc1 | -20%
Oc1c(CN2CCCCC2)cc(COCc2ccccc2)c2cccnc12 | 92% (active)
CCc1ccc(OCC(=O)Nc2ccc(N3CCN(C(=O)c4ccccc4)CC3)cc2)cc1 | -73%
C#CCOCCOCCOCCNc1nc(N2CCN(C(=O)[C@H](Cc3ccc(O)cc3)n3cc([C@@H](N)CC(C)C)nn3)CC2)nc(N2CCN(C(=O)[C@H](Cc3cc4ccccc4[nH]3)n3cc([C@@H](N)CC(C)C)nn3)CC2)n1 | -77%
c1ccc(CNc2nc(-c3ccccn3)nc3ccccc23)cc1 | -89%
O=C(COc1ccccc1Cl)Nc1ccc(N2CCN(C(=O)c3ccccc3)CC2)cc1 | -61%
CCn1c2ccccc2c2cc(CNCc3ccc(OC)cc3OC)ccc21 | -93%
CC1CCCN(Cc2c(O)ccc3c(=O)c(-c4nc5ccccc5s4)c(N)oc23)C1 (configuration not stated) | 3%
C#CCOCCOCCOCCNc1nc(N2CCN(C(=O)[C@H](Cc3cc4ccccc4[nH]3)n3cc([C@@H](N)C(C)CC)nn3)CC2)nc(N2CCN(C(=O)[C@H](CCCCN)n3cc([C@@H](N)CC(C)C)nn3)CC2)n1 (some centres not stated) | -29%
COc1ccc2c(CC(=O)Nc3ccc(N4CCOCC4)cc3)coc2c1 | -44%
c1ccc(-c2nc3ccccn3c2NC2CCCC2)nc1 | -69%
